The full data set covers some 8,800 targets. This sample favours those with a hit. About 0.5% of all pairs of compound and target were hits.
Legend:
Assay in all cases: log2 fold change, soluble protein after heating vs DMSO (PISA); higher = thermal stabilisation; K562 lysate, 10 uM; active = over 0.2 and 3.5 SD of the protein, either way, in both replicates (recomputed)
erlotinib = compound: C#Cc1cccc(Nc2ncnc3cc(OCCOC)c(OCCOC)cc23)c1 [erlotinib]
Method in brief: (§1)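 Thermal stability, expressed as log-two fold change relative to solvent controls, is given from duplicates. Crude K562 extract in PBS pH 7.4 with 1 mM MgCl2, at 1 mg/mL protein, was treated with 10 μM compound for 30 min and heated in aliquots for 3 min across 48°C-58°C. After pooling, adjustment to 0.5% NP-40 at 4°C and centrifugation at 21,000xg for 90 min, supernatant protein was measured by TMTpro 16plex LC-MS/MS with channel sums equalised.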

[1] = compound: C/C(=N\NC(=O)C1=CC(=CC=C1)S(=O)(=O)N2CCOCC2)/C3=C(C=CC(=C3)Cl)O
Method in brief: as §1

[2] = compound: C1=CC(=CC=C1C2=NC3=C(N2)C=C(C=C3)C(=O)N)OC4=CC=C(C=C4)Cl
Method in brief: as §1

[3] = compound: C1=CC2=C(C=CC(=C2)/C=C\3/C(=O)NC(=NCC4=CC=CS4)S3)N=C1
Method in brief: as §1

[4] = compound: C1=CC2=NC=CN=C2C=C1/C=C/3\C(=O)NC(=O)S3
Method in brief: as §1

[5] = compound: C1=CC=C(C=C1)C2=NC(=C(N2)C3=CC=NC=C3)C4=CC(=C(C=C4)Cl)O
Method in brief: as §1

[6] = compound: C1=CC=C2C(=C1)C3=NNC4=CC=CC(=C43)C2=O
Method in brief: as §1

[7] = compound: C1CCN(C1)C(=O)NC2=CC=CC(=C2)NC3=NC=C(C(=N3)NCCC4=CN=CN4)Br
Method in brief: as §1

[8] = compound: C1CN(CCC1(CC2=CC=C(C=C2)Cl)N)C3=NC=NC4=C3C=CN4
Method in brief: as §1

IRAK-1-4 Inhibitor I = compound: C1COCCN1CCN2C3=CC=CC=C3N=C2NC(=O)C4=CC(=CC=C4)[N+](=O)[O-] [IRAK-1-4 Inhibitor I]
Method in brief: as §1

[9] = compound: CC(=O)c1cnc2ccc(-c3cc(Cl)c(O)c(Cl)c3)nc2c1N[C@H]1CC[C@H](CN(C)C)CC1
Method in brief: as §1

ralimetinib = compound: CC(C)(C)Cn1c(N)nc2ccc(-c3[nH]c(C(C)(C)C)nc3-c3ccc(F)cc3)nc21 [ralimetinib]
Method in brief: as §1

[10] = compound: CC(C)(O)CC(=O)NCCn1ccc2ncnc(Nc3ccc(Oc4cccc(C(F)(F)F)c4)c(Cl)c3)c21
Method in brief: as §1

[11] = compound: CC(C)C1=C2N=C(C=C(N2N=C1)NCC3=CC=CC=C3)NCCCCCCN
Method in brief: as §1

[12] = compound: CC1=C(C(CC(=O)N1)C2=CC=C(C=C2)C(F)(F)F)C(=O)NC3=C(C=C4C(=C3)C=NN4)F
Method in brief: as §1

[13] = compound: CC1=C(C2=C(C=C1)C(=O)C3=CC=CC=C3N2CCCN)C
Method in brief: as §1

[14] = compound: CC1=C(C=C(C=C1)NC(=O)C2=CC(=CC=C2)C(C)(C)C#N)NC3=CC4=C(C=C3)N=CN(C4=O)C
Method in brief: as §1

[15] = compound: CC1=C(C=C(C=C1)NC(=O)C2=CC(=CC=C2)N(C)C)NC(=O)C3=CC=C(C=C3)O
Method in brief: as §1

[16] = compound: CC1=CC=C(C=C1)SC2=C3C=C(SC3=CN=C2)C(=O)N
Method in brief: as §1

ibrutinib = compound: C=CC(=O)N1CCC[C@@H](n2nc(-c3ccc(Oc4ccccc4)cc3)c3c(N)ncnc32)C1 [ibrutinib]
Method in brief: as §1

Measured: log2 fold change

CLPTM1L (UniProt Q96KA5)
inactive: erlotinib -0.019 | [1] 0.014 | [2] -0.143 | [3] -0.01 | [4] 0.009 | [5] -0.052 | [6] -0.197 | [7] -0.059 | [8] 0.091 | IRAK-1-4 Inhibitor I -0.01 | [9] -0.011 | ralimetinib 0.041 | [10] -0.041 | [11] 0.048 | [12] 0.058 | [13] 0.081 | [14] -0.024 | [15] 0.039 | [16] -0.005

CNTN4 (UniProt Q8IWV2)
UniProt Q8IWV2, sequence (Q8IWV2 whole entry, looked up): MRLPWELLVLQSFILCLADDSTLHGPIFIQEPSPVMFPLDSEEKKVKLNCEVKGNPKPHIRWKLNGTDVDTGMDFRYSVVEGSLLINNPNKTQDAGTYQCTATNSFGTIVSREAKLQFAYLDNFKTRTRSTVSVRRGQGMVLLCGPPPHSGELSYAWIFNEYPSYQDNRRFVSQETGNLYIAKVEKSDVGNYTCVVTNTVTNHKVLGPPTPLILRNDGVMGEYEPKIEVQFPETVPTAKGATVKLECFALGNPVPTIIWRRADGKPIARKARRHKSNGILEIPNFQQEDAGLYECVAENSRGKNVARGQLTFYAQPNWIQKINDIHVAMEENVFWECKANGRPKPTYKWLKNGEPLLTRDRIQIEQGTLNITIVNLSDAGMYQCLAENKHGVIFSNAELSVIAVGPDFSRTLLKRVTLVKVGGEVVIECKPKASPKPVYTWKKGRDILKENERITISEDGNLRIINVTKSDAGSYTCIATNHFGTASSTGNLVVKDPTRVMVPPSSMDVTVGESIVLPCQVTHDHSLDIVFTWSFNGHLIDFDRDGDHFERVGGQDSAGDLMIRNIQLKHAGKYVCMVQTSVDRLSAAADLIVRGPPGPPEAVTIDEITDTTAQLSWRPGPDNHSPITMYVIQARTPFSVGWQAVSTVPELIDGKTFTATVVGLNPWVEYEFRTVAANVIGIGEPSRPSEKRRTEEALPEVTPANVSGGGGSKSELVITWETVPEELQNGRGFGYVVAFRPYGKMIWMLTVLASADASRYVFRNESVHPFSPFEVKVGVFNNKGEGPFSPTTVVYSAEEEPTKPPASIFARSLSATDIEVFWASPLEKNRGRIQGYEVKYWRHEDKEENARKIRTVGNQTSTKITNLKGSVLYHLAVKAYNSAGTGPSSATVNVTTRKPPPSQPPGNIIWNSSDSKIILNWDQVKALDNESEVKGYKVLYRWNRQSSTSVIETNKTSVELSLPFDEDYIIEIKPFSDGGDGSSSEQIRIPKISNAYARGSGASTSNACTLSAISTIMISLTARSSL
inactive: erlotinib 0.053 | [1] 0.063 | [2] 0.138 | [3] -0.03 | [4] 0.053 | [5] 0.046 | [6] -0.203 | [7] -0.124 | [8] 0.138 | IRAK-1-4 Inhibitor I 0.119 | ibrutinib -0.043 | [9] -0.154 | ralimetinib -0.286 | [10] -0.341 | [11] 0.094 | [12] -0.077 | [14] 0.312 | [15] -0.039 | [16] -0.141

CLUH, A0A494C0R8
inactive: erlotinib 0.077 | [1] -0.023 | [2] -0.041 | [3] 0.02 | [4] 0.225 | [5] 0 | [6] -0.114 | [7] 0.05 | [8] -0.063 | IRAK-1-4 Inhibitor I 0.008 | [9] 0.138 | ralimetinib 0.053 | [10] -0.043 | [11] 0.002 | [12] -0.128 | [13] 0 | [14] 0.016 | [15] -0.035 | [16] 0.029

CLASP1 (UniProt Q7Z460)
UniProt Q7Z460, sequence (Q7Z460 whole entry, looked up): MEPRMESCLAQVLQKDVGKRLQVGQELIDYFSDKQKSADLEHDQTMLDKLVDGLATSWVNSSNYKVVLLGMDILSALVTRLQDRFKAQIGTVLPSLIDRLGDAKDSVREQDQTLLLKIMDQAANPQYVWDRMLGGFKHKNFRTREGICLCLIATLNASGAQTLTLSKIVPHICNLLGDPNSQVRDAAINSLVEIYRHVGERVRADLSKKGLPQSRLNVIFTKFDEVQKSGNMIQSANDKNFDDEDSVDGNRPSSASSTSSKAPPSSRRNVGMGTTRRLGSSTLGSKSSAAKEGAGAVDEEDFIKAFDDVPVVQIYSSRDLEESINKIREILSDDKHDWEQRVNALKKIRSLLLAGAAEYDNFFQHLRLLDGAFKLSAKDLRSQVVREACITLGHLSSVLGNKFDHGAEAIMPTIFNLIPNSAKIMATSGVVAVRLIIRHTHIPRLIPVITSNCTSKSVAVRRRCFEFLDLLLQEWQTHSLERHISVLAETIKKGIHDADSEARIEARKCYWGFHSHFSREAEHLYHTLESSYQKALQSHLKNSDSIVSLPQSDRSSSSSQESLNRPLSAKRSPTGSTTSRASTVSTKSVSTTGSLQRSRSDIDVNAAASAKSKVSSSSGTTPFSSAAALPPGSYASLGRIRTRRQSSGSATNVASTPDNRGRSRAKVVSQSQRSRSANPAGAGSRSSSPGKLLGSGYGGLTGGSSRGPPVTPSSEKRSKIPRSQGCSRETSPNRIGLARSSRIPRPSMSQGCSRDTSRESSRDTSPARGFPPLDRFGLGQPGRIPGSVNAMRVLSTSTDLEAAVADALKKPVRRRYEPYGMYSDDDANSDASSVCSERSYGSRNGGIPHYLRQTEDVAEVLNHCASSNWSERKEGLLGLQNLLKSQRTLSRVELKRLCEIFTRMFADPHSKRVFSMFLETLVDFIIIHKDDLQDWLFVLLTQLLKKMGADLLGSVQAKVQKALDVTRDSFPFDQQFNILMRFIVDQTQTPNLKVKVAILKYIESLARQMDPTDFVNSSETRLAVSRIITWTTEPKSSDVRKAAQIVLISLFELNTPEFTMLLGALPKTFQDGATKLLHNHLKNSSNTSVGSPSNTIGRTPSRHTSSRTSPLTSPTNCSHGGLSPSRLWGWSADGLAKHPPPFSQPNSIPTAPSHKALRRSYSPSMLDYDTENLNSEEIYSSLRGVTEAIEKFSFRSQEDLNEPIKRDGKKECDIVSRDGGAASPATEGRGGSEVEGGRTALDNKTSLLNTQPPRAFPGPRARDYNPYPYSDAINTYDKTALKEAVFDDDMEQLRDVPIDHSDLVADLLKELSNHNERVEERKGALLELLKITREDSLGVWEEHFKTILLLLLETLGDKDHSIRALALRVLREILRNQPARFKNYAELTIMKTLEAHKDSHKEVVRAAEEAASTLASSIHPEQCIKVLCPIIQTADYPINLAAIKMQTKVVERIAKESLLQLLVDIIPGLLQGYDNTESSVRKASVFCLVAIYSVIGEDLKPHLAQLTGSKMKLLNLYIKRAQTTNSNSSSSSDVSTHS
inactive: erlotinib 0.042 | [1] 0.082 | [2] -0.029 | [3] -0.022 | [4] 0.01 | [5] 0.026 | [6] -0.041 | [7] -0.035 | [8] 0.02 | IRAK-1-4 Inhibitor I 0.029 | [9] 0.013 | ralimetinib 0.02 | [10] 0.024 | [11] 0.01 | [12] 0.018 | [13] 0.004 | [14] 0.02 | [15] 0.036 | [16] 0.001

DNAH5 (UniProt Q8TE73)
inactive: erlotinib -0.006 | [1] -0.008 | [2] 0 | [3] -0.024 | [4] 0.015 | [5] 0.004 | [6] -0.056 | IRAK-1-4 Inhibitor I -0.015 | ibrutinib -0.064 | [9] -0.009 | ralimetinib -0.045 | [10] -0.138 | [11] 0.076 | [12] 0.062 | [13] 0.014 | [15] 0.019 | [16] 0.086

CSNK1E (UniProt P49674)
UniProt P49674, sequence (P49674 whole entry, looked up): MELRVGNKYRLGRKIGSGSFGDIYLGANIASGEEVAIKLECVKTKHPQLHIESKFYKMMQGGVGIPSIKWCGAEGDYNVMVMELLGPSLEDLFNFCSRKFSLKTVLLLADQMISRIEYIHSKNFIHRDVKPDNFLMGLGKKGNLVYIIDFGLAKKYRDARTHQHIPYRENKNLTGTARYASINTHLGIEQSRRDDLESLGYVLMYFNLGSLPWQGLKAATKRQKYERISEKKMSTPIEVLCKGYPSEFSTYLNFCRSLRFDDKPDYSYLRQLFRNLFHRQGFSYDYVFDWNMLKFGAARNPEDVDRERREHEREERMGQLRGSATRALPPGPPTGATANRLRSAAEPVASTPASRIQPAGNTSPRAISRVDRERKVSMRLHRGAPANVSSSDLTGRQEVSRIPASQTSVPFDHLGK
active: [5] 0.297 | [6] 0.345
inactive: erlotinib -0.003 | [1] 0.006 | [2] 0.161 | [3] 0.047 | [4] 0.018 | [7] -0.056 | [8] 0.009 | IRAK-1-4 Inhibitor I -0.032 | ibrutinib 0.029 | [9] 0.287 | ralimetinib 0.208 | [10] -0.026 | [11] -0.04 | [12] -0.012 | [13] -0.064 | [14] -0.049 | [15] -0.028 | [16] -0.039

CLPB isoform 2 (UniProt Q9H078)
UniProt Q9H078, sequence (Q9H078 whole entry, looked up): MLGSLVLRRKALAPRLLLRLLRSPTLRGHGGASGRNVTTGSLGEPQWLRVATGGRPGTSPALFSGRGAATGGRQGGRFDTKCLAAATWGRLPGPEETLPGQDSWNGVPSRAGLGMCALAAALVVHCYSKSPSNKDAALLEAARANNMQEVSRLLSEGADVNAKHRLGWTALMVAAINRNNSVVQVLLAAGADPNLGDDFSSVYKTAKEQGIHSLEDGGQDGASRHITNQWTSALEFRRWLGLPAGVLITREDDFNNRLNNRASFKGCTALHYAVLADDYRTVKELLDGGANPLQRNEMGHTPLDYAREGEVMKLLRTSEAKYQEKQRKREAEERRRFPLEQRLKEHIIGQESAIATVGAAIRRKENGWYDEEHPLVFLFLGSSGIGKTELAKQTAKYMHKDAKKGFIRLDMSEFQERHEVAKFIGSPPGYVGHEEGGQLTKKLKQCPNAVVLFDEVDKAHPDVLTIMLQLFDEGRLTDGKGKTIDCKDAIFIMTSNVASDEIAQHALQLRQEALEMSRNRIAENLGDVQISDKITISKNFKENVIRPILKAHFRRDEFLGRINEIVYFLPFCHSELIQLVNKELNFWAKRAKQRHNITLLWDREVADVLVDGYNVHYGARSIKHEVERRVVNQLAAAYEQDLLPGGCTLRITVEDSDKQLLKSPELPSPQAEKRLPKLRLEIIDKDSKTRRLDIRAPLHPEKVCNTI
inactive: erlotinib 0.023 | [1] -0.029 | [2] -0.028 | [3] 0.02 | [4] -0.047 | [5] -0.018 | [6] 0.006 | [7] 0.022 | [8] 0.055 | IRAK-1-4 Inhibitor I -0.002 | [9] -0.016 | ralimetinib 0.002 | [10] -0.024 | [11] -0.006 | [12] 0.002 | [13] -0.054 | [14] -0.011 | [15] 0.025 | [16] 0.012

CHURC1 isoform 2 (UniProt Q8WUH1)
inactive: erlotinib 0.05 | [1] -0.13 | [2] -0.021 | [3] -0.003 | [4] 0.015 | [5] 0.079 | [6] 0.002 | [7] -0.017 | [8] 0.058 | IRAK-1-4 Inhibitor I -0.002 | ibrutinib 0.055 | [9] 0.05 | ralimetinib 0.027 | [10] -0.077 | [11] 0.07 | [12] -0.065 | [13] 0.057 | [14] 0.085 | [15] -0.102 | [16] 0.004

DPY19L3 (UniProt Q6ZPD9)
UniProt Q6ZPD9, sequence (Q6ZPD9 whole entry, looked up): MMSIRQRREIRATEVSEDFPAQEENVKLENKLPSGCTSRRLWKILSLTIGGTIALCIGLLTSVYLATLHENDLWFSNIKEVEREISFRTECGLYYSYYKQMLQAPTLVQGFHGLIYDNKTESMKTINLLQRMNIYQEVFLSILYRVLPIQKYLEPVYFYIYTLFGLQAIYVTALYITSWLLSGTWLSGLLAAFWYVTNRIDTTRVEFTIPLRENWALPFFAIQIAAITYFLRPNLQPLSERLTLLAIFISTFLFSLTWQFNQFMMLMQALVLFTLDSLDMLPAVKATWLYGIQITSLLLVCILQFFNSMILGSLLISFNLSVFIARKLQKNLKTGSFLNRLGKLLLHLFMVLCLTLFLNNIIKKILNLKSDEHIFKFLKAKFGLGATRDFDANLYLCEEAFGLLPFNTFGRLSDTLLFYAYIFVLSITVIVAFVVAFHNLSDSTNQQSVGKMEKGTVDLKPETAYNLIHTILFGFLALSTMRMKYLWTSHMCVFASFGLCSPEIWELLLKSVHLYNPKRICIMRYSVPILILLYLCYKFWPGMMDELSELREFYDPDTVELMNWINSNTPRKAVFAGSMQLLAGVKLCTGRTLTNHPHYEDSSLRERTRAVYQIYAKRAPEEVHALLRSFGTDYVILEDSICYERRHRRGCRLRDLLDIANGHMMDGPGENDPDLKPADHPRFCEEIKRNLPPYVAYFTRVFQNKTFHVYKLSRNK
inactive: erlotinib -0.131 | [1] 0.007 | [2] -0.097 | [3] 0.101 | [4] 0.211 | [6] -0.2 | [7] 0.005 | [8] 0.008 | ibrutinib -0.111 | [9] 0.012 | [11] -0.224 | [14] 0.047 | [16] -0.017

CLP1 (UniProt Q92989)
inactive: erlotinib 0.024 | [1] 0.027 | [2] -0.011 | [3] -0.001 | [4] -0.045 | [5] -0.014 | [6] 0.034 | [7] -0.024 | [8] -0.033 | IRAK-1-4 Inhibitor I -0.045 | [9] 0.062 | ralimetinib 0.006 | [10] 0.003 | [11] 0.012 | [12] 0.023 | [13] 0.001 | [14] -0.02 | [15] -0.037 | [16] 0.01

DBF4 (UniProt Q9UBU7)
UniProt Q9UBU7, sequence (Q9UBU7 whole entry, looked up): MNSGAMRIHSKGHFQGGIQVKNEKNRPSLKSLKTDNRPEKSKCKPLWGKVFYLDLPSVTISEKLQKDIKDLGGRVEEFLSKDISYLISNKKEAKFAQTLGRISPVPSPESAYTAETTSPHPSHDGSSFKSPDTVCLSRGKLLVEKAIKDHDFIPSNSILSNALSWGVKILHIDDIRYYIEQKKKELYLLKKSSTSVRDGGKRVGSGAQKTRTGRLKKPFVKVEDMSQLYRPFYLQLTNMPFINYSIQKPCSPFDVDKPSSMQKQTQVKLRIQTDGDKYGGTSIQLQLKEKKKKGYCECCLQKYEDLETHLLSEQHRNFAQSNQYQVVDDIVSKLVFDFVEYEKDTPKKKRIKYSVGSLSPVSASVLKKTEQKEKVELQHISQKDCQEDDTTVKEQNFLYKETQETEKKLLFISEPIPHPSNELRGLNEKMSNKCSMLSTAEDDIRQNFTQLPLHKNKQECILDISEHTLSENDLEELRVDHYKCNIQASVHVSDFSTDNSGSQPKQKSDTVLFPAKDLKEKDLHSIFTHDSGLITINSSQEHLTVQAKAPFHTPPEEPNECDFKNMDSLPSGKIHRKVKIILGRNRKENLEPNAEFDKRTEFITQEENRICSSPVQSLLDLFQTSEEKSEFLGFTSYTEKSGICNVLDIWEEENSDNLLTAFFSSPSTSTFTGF
active: [4] -0.342
inactive: erlotinib 0.03 | [1] 0.056 | [2] 0.005 | [3] -0.033 | [5] 0.098 | [6] -0.058 | [7] -0.068 | [8] -0.022 | IRAK-1-4 Inhibitor I 0.04 | ibrutinib -0.06 | ralimetinib -0.048 | [10] -0.017 | [11] -0.01 | [12] -0.062 | [13] -0.058 | [14] -0.012 | [15] -0.042

CLCN3 (UniProt P51790)
inactive: erlotinib -0.047 | [1] 0.043 | [2] -0.067 | [3] 0.06 | [4] 0.016 | [5] -0.02 | [6] 0.084 | [7] -0.043 | [8] -0.117 | IRAK-1-4 Inhibitor I 0.083 | [9] 0.038 | ralimetinib 0.038 | [10] 0.05 | [11] -0.089 | [12] -0.03 | [13] 0.024 | [14] -0.155 | [15] -0.017 | [16] 0.079

— the supplement of paper PMC10849652
